The values that follow come from PubChem BioAssay (EPA / NIEHS).

Active and inactive are the calls of the source. Rule for the calls: active = hit-call score of the fitted dose curve at least 0.9, where 1 is the maximum; inactive = score below 0.9.

This assay is described as follows: APR_HepG2_p53Act_1hr: Apredica 1-hour HepG2 Assay for p53 Activation (AID 2282671). The note with it: high-content imaging, actives raise or lower the signal. As for the experimental part: APR_HepG2_1hr is a cell-based, multiplexed-readout assay that uses HepG2, a human liver cell line, with measurements taken at 1 hour after chemical dosing in a 384-well plate.APR_HepG2_p53Act_1hr is one of 10 assay component(s) measured or calculated from the APR_HepG2_1hr assay. It is designed to make measurements of dna content, a form of viability reporter, as detected with fluorescence intensity signals by HCS Fluorescent Imaging technology.Data from the assay component APR_HepG2_p53Act_1hr was analyzed into 1 assay endpoint. This assay endpoint, APR_HepG2_p53Act_1hr, was analyzed with bidirectional fitting relative to DMSO as the negative control and baseline of activity. Using a type of viability reporter, measures of protein for gain or loss-of-signal activity can be used to understand the signaling at the pathway-level as they relate to the gene TP53. Furthermore, this assay endpoint can be referred to as a primary readout, because this assay has produced multiple assay endpoints where this one serves a signaling function. To generalize the intended target to other relatable targets, this assay endpoint is annotated to the dna binding intended target family, where the subfamily is tumor suppressor.
Cells were treated with dimethyl sulfoxide (DMSO) as a solvent control at a final concentration of 0.5% v/v or with compounds in DMSO with a resulting final DMSO concentration of 0.5% v/v. Compound treatment was done at concentrations of 0.39, 0.78, 1.56, 3.12, 6.24, 12.5, 25, 50, 100, and 200 uM in duplicate on each plate. Cells were treated with compounds for 1, 24, or 72 hr. Carbonyl […] m-chloro-phenylhydrazone (CCCP) and taxol were used as positive controls for mitochondrial function and cytoskeletal stability, respectively; DMSO served as the negative control for this experiment. Cells were fixed by the direct addition of 50 uL formaldehyde in Hank's Balanced Salt Solution (HBSS) to a final concentration of 3.7%. After incubation in the fixation medium for 30 min at room temperature (293-298 K), cells were rinsed twice with HBSS and treated with cell permeabilization buffer (16 uL of 0.5% Triton X-100) for 10 min at room temperature (293-298 K) before labeling. For mitochondrial membrane potential and mitochondrial measurements, pre-fixed cells were incubated with 50 uL of MitoTracker Red CMXRos (Invitrogen) at a concentration of 250 nM for 30 min before fixation. In the remaining cases, post-fixed cells were labeled by incubation with a multiplexed mixture of primary antibodies in HBSS for 60 min at room temperature (293-298 K) to detect immunoreactivity of c-Jun (1:500), phospho-histone H3 (1:100), phospho-histone H2A.x (1:200), p53 (1:400), alpha-tubulin (1:200) and Hoechst 33342 (2 ug/mL). Cells were labeled for multiplexed imaging on two separate plates: a) Hoechst 33342, MitoTracker Red, phospho-histone H3, and alpha-tubulin, and b) Hoechst 33342, phospho-histone H2A.x, and c-Jun. A final rinse with HBSS (50 uL) was performed before analysis. The primary and secondary antibodies for the proteins were phospho-histone H3 (rabbit anti-phospho-histone H3 and FITC-donkey anti-rabbit IgG), phospho-histone H2A.x (mouse anti-phospho-histone H2A.x and FITC-donkey anti-mouse IgG), c-Jun (rabbit anti-phospho-c-Jun and Cy3-donkey anti-rabbit IgG), p53 (sheep anti-p53 and Cy5-donkey anti-sheep IgG), alpha-tubulin (mouse anti-alpha-tubulin and Cy5-donkey anti-mouse IgG). These antibodies are available as the CellCiphr HepG2 assay kit (Millipore).Digital images of each well were captured using a Cellomics ArrayScan VTI (Thermo Scientific Cellomics) (0.8 NA objective, 0.63x optical coupler, and XF-93 filter set) at 20x magnification. The images were acquired using the autofocus feature of the ArrayScan instrument, which entails the following steps. First, the camera focuses on channel 1 (Hoechst 33342), where nuclei are identified. Second, a Z offset of 1 um is used for capturing mitochondria (MitoTracker Red). […]
Consider `CCC(C)(C)C(=O)OC1=C(c2ccc(Cl)cc2Cl)C(=O)OC12CCCCC2`, for which the result was inactive.
With `COP(=S)(OC)Oc1ccc(SC)c(C)c1`, the molecule was classed as inactive.
On to `O=C(O)C(F)(F)C(F)(F)C(F)(F)C(F)(F)C(F)(F)C(F)(F)C(F)(F)F`, for which the outcome was inactive.
On to `CCN(CC)C(=O)SCc1ccc(Cl)cc1`, for which the molecule was classed as inactive.
With `CCOc1nc(NC)nc(NC(=O)NS(=O)(=O)c2ccccc2C(=O)OC)n1`, the molecule was called inactive.
As for `CC(C)OC(=O)Nc1cccc(Cl)c1`, the molecule was classed as inactive.
For the molecule `OCCOc1ccccc1`, the call was inactive.
As for `CCCN(CCOc1c(Cl)cc(Cl)cc1Cl)C(=O)n1ccnc1`, the outcome was inactive.
`COP(=S)(OC)Oc1ccc([N+](=O)[O-])cc1`: the molecule was called inactive.
For the molecule `O=C1c2ccccc2C(=O)N1SC(Cl)(Cl)Cl`, the outcome was inactive.
With `COC(=O)c1ccccc1S(=O)(=O)NC(=O)N(C)c1nc(C)nc(OC)n1`, the call was inactive.
In the case of `COc1cc(OC)nc(NC(=O)NS(=O)(=O)c2cc(NC=O)ccc2C(=O)N(C)C)n1`, the call was inactive.
Consider `O=S(=O)(O)C(F)(F)C(F)(F)C(F)(F)C(F)(F)C(F)(F)C(F)(F)C(F)(F)C(F)(F)F`, for which the outcome was inactive.
The result for `O=S1OCC2C(CO1)C1(Cl)C(Cl)=C(Cl)C2(Cl)C1(Cl)Cl` (stereo not given) reads “inactive”; that for `CC[C@H](C)[C@H]1O[C@]2(C=C[C@@H]1C)C[C@@H]1C[C@@H](C/C=C(\C)[C@@H](O[C@H]3C[C@H](OC)[C@@H](O[C@H]4C[C@H](OC)[C@@H](O)[C@H](C)O4)[C@H](C)O3)[C@@H](C)/C=C/C=C3\CO[C@@H]4[C@H](O)C(C)=C[C@@H](C(=O)O1)[C@]34O)O2` (tested in a mixture with another compound), “inactive”.
As to `COC(=O)c1ccccc1S(=O)(=O)NC(=O)Nc1nc(C)nc(OC)n1`, the outcome was inactive.
As for `CCc1ccc(C(=O)NN(C(=O)c2cc(C)cc(C)c2)C(C)(C)C)cc1`, the molecule was classed as inactive.
Turning to `CC1(c2ccc(Oc3ccccc3)cc2)OC(=O)N(Nc2ccccc2)C1=O` (stereo not given), the outcome was inactive.
Turning to `CC(C)N(C(=O)COc1nnc(C(F)(F)F)s1)c1ccc(F)cc1`, the result was inactive.
Turning to `Cc1cc(C)nc(NC(=O)NS(=O)(=O)c2ccccc2C(=O)OC2COC2)n1`, the result was inactive.
Regarding `COC(=O)c1ccccc1CS(=O)(=O)NC(=O)Nc1nc(OC)cc(OC)n1`, the molecule was called inactive.
For the molecule `CN1CSC(=S)N(C)C1`, the call was inactive.
The same measure for `CNC(=O)Oc1cccc(N=CN(C)C)c1`: “inactive”.
As for `Oc1ccc(Cl)cc1Cc1ccccc1`, the outcome was inactive.
Turning to `C[C@H]1[C@H](c2ccc(Cl)cc2)SC(=O)N1C(=O)NC1CCCCC1`, the molecule was called inactive.
With `O=[N+]([O-])c1c(Cl)c(Cl)c(Cl)c(Cl)c1Cl`, the result was inactive.
The result for `CC1(C)C(C=C(Cl)Cl)C1C(=O)OC(C#N)c1ccc(F)c(Oc2ccccc2)c1` (stereo not given) reads “inactive”; that for `CC(C)(C)C(O)C(Oc1ccc(Cl)cc1)n1cncn1` (stereo not given), “inactive”; that for `CNC(=O)Oc1ccccc1OC(C)C`, “inactive”.
The result for `O=C(O)CCCOc1ccc(Cl)cc1Cl` reads “inactive”; that for `CCOCN(C(=O)CCl)c1c(C)cccc1CC`, “inactive”.
`N#Cc1c(Cl)c(Cl)c(Cl)c(C#N)c1Cl`: the outcome was inactive.
Take `CC(C)(C)C(O)/C(=C\c1ccc(Cl)cc1Cl)n1cncn1` (stereo not given): the molecule was called inactive.
In the case of `O=C(O)COc1ccc(Cl)cc1Cl`, the call was inactive.
The same measure for `ClC1C(Cl)C(Cl)C(Cl)C(Cl)C1Cl` (stereo not given): “inactive”.
With `Oc1cc(Cl)ccc1Oc1ccc(Cl)cc1Cl`, the molecule was classed as inactive.
Regarding `COc1nn(CSP(=S)(OC)OC)c(=O)s1`, the call was inactive.
The result for `CCC(C)(NC(=O)c1cc(Cl)c(C)c(Cl)c1)C(=O)CCl` (stereo not given) reads “inactive”.
The result for `O=C(Nc1ccccc1)Nc1cnns1` reads “inactive”; that for `CCS(=O)(=O)c1cccnc1S(=O)(=O)NC(=O)Nc1nc(OC)cc(OC)n1`, “inactive”.
